The nature of experiment [1]: NCI Yeast Anticancer Drug Screen. Data for the rad50 strain (AID 155).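 Also: 0% = growth of vehicle-only cultures of the same strain.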 The settings on record: S. cerevisiae rad50 strain growth inhibition; at 50.0 µM; hits give high values. Put shortly: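 Relative growth inhibition (compound vs vehicle) was measured in yeast with a defined repair-gene alteration.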
Experiment [2] is described as follows: NCI Yeast Anticancer Drug Screen. Data for the mec2-1 strain (AID 157). To be noted: S. cerevisiae mec2-1 strain, at 50.0 µM, hits give high values. Put shortly: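 Compounds were applied to mec2-1 yeast cells. Their growth was then compared with that of vehicle-treated cultures to give growth inhibition.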
Experiment [3] in a line: NCI Yeast Anticancer Drug Screen. Data for the sgs1 mgt1 strain (AID 161).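 Also: 0% = growth of cultures given vehicle only.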 To be noted: S. cerevisiae sgs1 mgt1 strain, at 50.0 µM, hits give high values. Put shortly:
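This yeast growth screen uses a strain with defined DNA-repair lesions; compound-treated growth is compared with vehicle-treated growth.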

Experiment [4] in a line: NCI Yeast Anticancer Drug Screen. Data for the cln2 rad14 strain (AID 165).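 Also: 0% = growth equal to vehicle treated cultures.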 The settings on record: S. cerevisiae cln2 rad14 strain, at 50.0 µM, hits give high values. Put shortly: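 Strain: cln2 rad14 yeast, altered in cell cycle control and DNA damage repair. Read-out: growth inhibition vs vehicle.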
Experiment [5] can be described thus: NCI Yeast Anticancer Drug Screen. Data for the bub3 strain (AID 167). To be noted: S. cerevisiae bub3 mutant strain, at 50.0 µM, hits give high values. Put shortly:
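Screening used yeast with an engineered genetic alteration affecting cell cycle control. Compound-exposed cultures were compared with vehicle cultures, and reduced growth was taken as inhibition.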

A short description of experiment [6]: NCI Yeast Anticancer Drug Screen. Data for the mlh1 rad18 strain (AID 175). To be noted: S. cerevisiae mlh1 rad18 strain growth inhibition; at 50.0 µM; hits give high values. Put shortly:
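A repair-deficient yeast strain is exposed to test compound, and growth is scored relative to vehicle-treated controls.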

This is part of a sample that, as a whole, favours compounds with a hit. Of some 79,000 tested, about 15% had one in any assay. A number with no mark means an inactive call. Calls of active or inactive are those of the source. Rule as the data show it: active = growth inhibition above about 70%; inactive = the rest.

`COc1cc(C2c3[nH]c4ccccc4c3C[C@H]3COC(=O)N23)cc(OC)c1OC` (stereo partly specified): the growth inhibition in experiment [1] is 62.6%; in experiment [2] it was 15.3%; in experiment [3], 57.5%; in experiment [4] it was 24.4%; in experiment [5] it was 54%; in experiment [6], -10.2%.
Take `C=[CH][Sn]([Cl])([Cl])[CH]=C.CN(C)P(=O)(N(C)C)N(C)C`: the growth inhibition in experiment [1] is 28.5%; in experiment [2], 32.5%; in experiment [3], 44.4%; in experiment [4] it was 28.1%; in experiment [5], 53.3%; in experiment [6] it was 54.1%.
As to `CC[N+](C)(C)c1ccc(C)c(OC(=O)NC)c1`, the growth inhibition is -4.35% in experiment [1]; -11.2% in experiment [2]; -0.2% in experiment [3]; -24.8% in experiment [4]; 15.3% in experiment [5]; -0.45% in experiment [6].
For `CCOP(=O)(OCC)SC=C(Cl)Cl`, the growth inhibition in experiment [1] is -12.9%; in experiment [2] it was 5.5%; in experiment [3], 2.1%; in experiment [4], -10.6%; in experiment [5], 5%; in experiment [6], 6.15%.
As for `O=S(=O)(O)O.[Cr+3].[NH-]CC[NH-].[NH-]CC[NH-].[NH-]CC[NH-]`, the growth inhibition is -20.7% in experiment [1]; -20.1% in experiment [2]; 0.75% in experiment [3]; -36.5% in experiment [4]; 10% in experiment [5]; 7.25% in experiment [6].
With `c1ccc(C[N+]23CN4CN(CN(C4)C2)C3)cc1`, the growth inhibition in experiment [1] was 9.5%; in experiment [2], -20%; in experiment [3] it was -7.6%; in experiment [4], 8.65%; in experiment [5] it was -18.2%; in experiment [6] it was -6.5%.
Consider `O=c1n(Cc2ccccc2)c2ccccc2n1CC1CS1` (stereo unspecified), for which the growth inhibition was 55.5% in experiment [1]; 21.4% in experiment [2]; 62.9% in experiment [3]; 4.75% in experiment [4]; 15.8% in experiment [5]; 31.1% in experiment [6].
With `C=CC(=O)OC(C)C`, the growth inhibition in experiment [1] is 21.6%; in experiment [2] it was 11.2%; in experiment [3], 2.35%; in experiment [4], -1.7%; in experiment [5] it was 33.8%; in experiment [6], 15.8%.
With `N#CC(OC1OC(C(=O)O)C(O)C(O)C1O)c1ccccc1` (stereo unspecified), the growth inhibition in experiment [1] is 17.2%; in experiment [2] it was -14.5%; in experiment [3], -5.3%; in experiment [4] it was 3%; in experiment [5], 0.6%; in experiment [6], 2.25%.
Regarding `CC(C)(C)P(O)(=S)c1ccccc1` (stereo unspecified) (tested in a mixture with another compound), the growth inhibition in experiment [1] was 2.65%; in experiment [2] it was 2.1%; in experiment [3], 1.9%; in experiment [4], -34.2%; in experiment [5] it was -24.6%; in experiment [6] it was 5.35%.
As to `CN(C)NP(=O)(c1ccccc1)c1ccccc1`, the growth inhibition in experiment [1] is 0.05%; in experiment [2], -3.05%; in experiment [3], -4.45%; in experiment [4] it was -10.5%; in experiment [5], 7.75%; in experiment [6], -2.9%.
Regarding `ClC1=C(Cl)C2(Cl)C3C4CC(C5OC45)C3C1(Cl)C2(Cl)Cl` (stereo unspecified), the growth inhibition was 27.4% in experiment [1]; -16.6% in experiment [2]; 1.25% in experiment [3]; 15.5% in experiment [4]; 9.75% in experiment [5]; -6.8% in experiment [6].
For `CCCCCCCCCCCCCCCC[As](CCCCCCCCCCCCCCCC)SC1OC(COC(C)=O)C(OC(C)=O)C(OC(C)=O)C1OC(C)=O` (stereo unspecified), the growth inhibition in experiment [1] was 6.55%; in experiment [2], 3.55%; in experiment [3], 19.9%; in experiment [4], -4.7%; in experiment [5], 1.5%; in experiment [6] it was 3.55%.
For the compound `[CH3][Sn]([CH3])([O]S(=O)c1ccc(Cl)cc1)[O]S(=O)c1ccc(Cl)cc1` (stereo unspecified), the growth inhibition in experiment [1] is 15.7%; in experiment [2], -9.3%; in experiment [3] it was -19.8%; in experiment [4] it was 14.7%; in experiment [5], -4.7%; in experiment [6] it was -11.1%.
On to `CC(O)CN(CCN(CC(C)O)CC(C)O)CC(C)O.[Cl-].[Zn+2]` (stereo unspecified), for which the growth inhibition in experiment [1] was 14.9%; in experiment [2], 9.25%; in experiment [3], 17.4%; in experiment [4], 10.7%; in experiment [5], 8.8%; in experiment [6] it was 6.1%.
On to `NS(=O)(=O)c1ccc(N=Nc2ccc([As](=O)(O)O)cc2)cc1`, for which the growth inhibition was 43% in experiment [1]; 6.6% in experiment [2]; 18.6% in experiment [3]; 19.2% in experiment [4]; 3.45% in experiment [5]; 19.9% in experiment [6].
Regarding `C=CC[As+](c1cccc2ccccc12)(c1cccc2ccccc12)c1cccc2ccccc12`, the growth inhibition in experiment [1] was -61.5%; in experiment [2] it was -14.1%; in experiment [3] it was -15.1%; in experiment [4] it was -33.4%; in experiment [5], 5.15%; in experiment [6], -11.5%.
Turning to `NC(=O)c1c[se]c(C2OC(CO)C(O)C2O)n1` (stereo unspecified), the growth inhibition in experiment [1] was -13.1%; in experiment [2], -8.75%; in experiment [3], -9.75%; in experiment [4], -3.25%; in experiment [5], -14.8%; in experiment [6], -9.95%.
For the compound `CS(=O)(=O)C(Cl)Cl`, the growth inhibition in experiment [1] is -1.5%; in experiment [2], -4.75%; in experiment [3], 0.75%; in experiment [4], -2.45%; in experiment [5] it was 6.3%; in experiment [6], 19.8%.
With `CC1(C)N=C(N)N=C(N)N1c1ccc(CCC(=O)Nc2ccc(S(=O)(=O)F)cc2)cc1`, the growth inhibition is 27.6% in experiment [1]; 87.3% (active) in experiment [2]; 76.8% (active) in experiment [3]; -28.8% in experiment [4]; -0.55% in experiment [5]; 54.1% in experiment [6].
Regarding `CS(=N)(=O)CCC(N)P(=O)(O)O` (stereo unspecified), the growth inhibition in experiment [1] was -29.8%; in experiment [2], -37.6%; in experiment [3] it was 6.85%; in experiment [4], 13.9%; in experiment [5], -50.5%; in experiment [6] it was -27.9%.

The values are drawn from PubChem BioAssay (NCI).
